From PubChem BioAssay (Tox21)
Inconclusive results are not listed. A call without a number means that no potency is given here. Calls of active or inactive are those of the source. Unless noted, calls come from the whole dose curve; as a rule, active = well fitted curve in the direction sought with a large enough effect in the repeat runs; inconclusive = weak or mixed curves; inactive = no such curve, though single readings can be large; an effect the other way counts as inactive or inconclusive.

Experiments:
[1] = qHTS assay to identify small molecule agonists of the sonic hedgehog signaling (Shh) pathway (AID 1259368; calls by dose curve; note: nearly all actives have a fitted effect of over 15% in size; note: potency is the fitted concentration of half-maximal effect)
Method in brief: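 Steps: seed 3T3 Gli1-Luc cells, incubate 4 hr at 37 C, pin-transfer compounds in DMSO alongside a positive control, incubate 24 hr, add luciferase detection reagent, wait 30 min at room temperature, read luminescence.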

[2] = biological target: Estrogen receptor beta (Homo sapiens) (UniProt Q92731); assay: qHTS assay to identify small molecule agonists of the estrogen receptor beta (ER-beta) signaling pathway (AID 1259377; active = well fitted activation curve with a large enough effect in the signal ratio in the repeat runs, not every such curve was filed as active; the % refers to the signal ratio)
Method in brief: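 In HEK293T cells bearing a UAS-beta-lactamase reporter under ER-beta control, DMSO-delivered compounds were incubated for 16 hr at 37C. Activity was detected as fluorescence 2 hours after LiveBLAzer B/G FRET substrate addition.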

[3] = biological target: Estrogen receptor beta (Homo sapiens) (UniProt Q92731); assay: qHTS assay to identify small molecule antagonists of the estrogen receptor beta (ER-beta) signaling pathway (AID 1259378; active = well fitted inhibition curve with a large enough effect in the signal ratio in the repeat runs, not every such curve was filed as active; the % refers to the signal ratio; note: potency is the fitted concentration of half-maximal effect)
Method in brief: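 Antagonist mode: compounds added to beta-lactamase reporter HEK293T ER-beta-UAS cells stimulated with E2 (1nM final), 16 hr at 37C. LiveBLAzer B/G FRET substrate, 2 hours room temperature, fluorescence read-out.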

[4] = qHTS assay to identify small molecule agonists of the androgen receptor (AR) signaling pathway in the presence of an antagonist - cell viability counter screen (AID 1259379); note: nearly all actives have a fitted effect of over 25% in size; note: potency is the fitted concentration of half-maximal effect
Method in brief: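 Fluorescence from CellTiter-Fluor, added after 15 hr and read 1 hr later, gave cell viability. Cells were MDA-kb2 exposed to compounds (15 concentrations) in the presence of 3.0uM nilutamide at 37C, 0% CO2.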

[5] = qHTS assay to identify small molecule agonists of the estrogen receptor beta (ER-beta) signaling pathway - cell viability counter screen (AID 1259380); note: nearly all actives have a fitted effect of over 30% in size; note: potency is the fitted concentration of half-maximal effect
Method in brief: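 Same-well viability counter screen. Cells: ER-beta-UAS-bla HEK293T, plated 6 hr before compound, in 2% charcoal-stripped FBS. Compound exposure 16 hr, 37C; viability by CellTiter-Glo luminescence after 30 min at room temperature.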

[6] = biological target: Androgen receptor (Homo sapiens) (UniProt P10275); assay: qHTS assay to identify small molecule agonists of the androgen receptor (AR) signaling pathway in the presence of an antagonist (AID 1259381; calls by dose curve; note: nearly all actives have a fitted effect of over 15% in size)
Method in brief: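 Cells are MDA-kb2 (human breast carcinoma, MMTV-luc, AR/GR responsive). Nilutamide is present at 3.0uM final throughout; compounds are added at 15 concentrations and incubated 16hr at 37C before ONE-Glo luminescence detection.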

[7] = qHTS assay to identify small molecule antagonists of the estrogen receptor beta (ER-beta) signaling pathway - cell viability counter screen (AID 1259382);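 note: HEK293T cells carrying ER-beta-UAS-bla reporter stimulated with estradiol; series mostly up to about 92 µM; nearly all actives have a fitted effect of over 55% in size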
Method in brief: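 Following a 6 hr plating period, HEK293T cells carrying a UAS-driven beta-lactamase reporter under ER-beta control received compounds and 1nM E2 (final). After 16 hr at 37C and 2 hr substrate loading, CellTiter-Glo luminescence indicated viability.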

[8] = biological target: Estrogen receptor (Homo sapiens) (UniProt P03372); assay: qHTS assay to identify small molecule agonists of the estrogen receptor alpha (ER-alpha) signaling pathway in the presence of an antagonist (AID 1259383; calls by dose curve; note: top concentration of the series differs between compounds; nearly all actives have a fitted effect of over 15% in size)
Method in brief: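 Cells are hormone-deprived for 5 days (charcoal-stripped FBS, no phenol red), plated for 24hr, spiked with 10.0nM ICI-182,780, then dosed at 15 concentrations. After 22hr at 37C, ONE-Glo luminescence reports ERE-luciferase activity.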

[9] = qHTS assay to identify small molecule agonists or antagonists of the thyroid stimulating hormone receptor (TSHR) signaling pathway - wild type cell line counter screen (AID 1259384; calls by dose curve)
Method in brief: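 Counter screen in untransfected Hek293: compounds (15-point titration, triplicate) plus phosphodiesterase inhibitor Ro20-1724 added after 18 h plating; 30 min RT. Intracellular cAMP via competitive d2/cryptate immunoassay, 1 h incubation.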

[10] = biological target: Thyrotropin receptor (Homo sapiens) (UniProt P16473); assay: qHTS assay to identify small molecule antagonists of the thyroid stimulating hormone receptor (TSHR) signaling pathway (AID 1259385; calls by dose curve; note: nearly all actives have a fitted effect of over 20% in size)
Method in brief: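 Antagonist mode: compound-treated TSHR-expressing HEK293 cells were stimulated with 1.5 ng/mL TSH (final) in presence of Ro20-1724 for 30 min at RT. HTRF cAMP detection after 1 h; each compound tested at 15 concentrations, triplicate.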

[11] = qHTS assay to identify small molecule agonists of the estrogen receptor alpha (ER-alpha) signaling pathway in the presence of an antagonist - cell viability counter screen (AID 1259386);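 note: cells exposed to compounds for 22 h at 37 °C before the viability read; nearly all actives have a fitted effect of over 30% in size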; note: potency is the fitted concentration of half-maximal effect
Method in brief: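 Cells are starved of estrogens for 5 days in charcoal-stripped serum, seeded for 24hr and co-treated with ICI-182,780 (10.0nM final) and test compounds. After 22hr at 37C, viability is read as CellTiter-Fluor fluorescence.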

[12] = biological target: Progesterone receptor (Homo sapiens) (UniProt P06401); assay: qHTS assay to identify small molecule agonists of the progesterone receptor (PR) signaling pathway (AID 1346784; calls by dose curve; note: nearly all actives have a fitted effect of over 30% in size)
Method in brief: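 Using charcoal-stripped serum (2%) to limit endogenous steroids, PR-UAS-bla HEK 293T cells received compounds for 16 hr at 37C after 6 hr plating; beta-lactamase FRET fluorescence was recorded following 2 hr substrate loading at room temperature.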

[13] = biological target: Progesterone receptor (Homo sapiens) (UniProt P06401); assay: qHTS assay to identify small molecule antagonists of the progesterone receptor (PR) signaling pathway (AID 1346795; active = well fitted inhibition curve with a large enough effect in the signal ratio in the repeat runs, not every such curve was filed as active; the % refers to the signal ratio; note: potency is the fitted concentration of half-maximal effect)
Method in brief: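 Inhibition of R5020-induced (1 nM final) beta-lactamase reporter signal in PR-UAS-bla HEK293T cells was scored by FRET fluorescence after overnight (16 hr) compound treatment.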

[14] = qHTS assay to identify small molecule antagonists of the progesterone receptor (PR) signaling pathway - cell viability counter screen (AID 1346798); note: nearly all actives have a fitted effect of over 50% in size; note: potency is the fitted concentration of half-maximal effect
Method in brief: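 ATP content as viability readout: CellTiter-Glo luminescence, 30 min room temperature, in PR-UAS-bla HEK293T cells after 16 hr compound/R5020 treatment at 37C and 5% CO2.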

[15] = qHTS assay to identify small molecule agonists of the progesterone receptor (PR) signaling pathway - cell viability counter screen (AID 1346799; calls by dose curve; note: nearly all actives have a fitted effect of over 45% in size)
Method in brief: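 Cytotoxicity in PR-bla HEK293T cells: 16 h compound, 37C; CellTiter-Glo added post-FRET read; luminescence after 30 min RT.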

[16] = qHTS assay to identify small molecule antagonists of the TGF-beta/Smad signaling pathway - cell viability counter screen (AID 1346824); note: nearly all actives have a fitted effect of over 50% in size
Method in brief: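 Cytotoxicity counter-screen run in the same wells as the beta-lactamase Smad reporter read: CellTiter-Glo luminescence after 30 min at room temperature. HEK 293T SBE-bla cells had 5 hr compound exposure at 37 C with TGF-beta1 (0.25 ng/mL stock).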

[17] = qHTS assay to identify small molecule agonists of the TGF-beta/Smad signaling pathway - cell viability counter screen (AID 1346829); note: top concentration of the series differs between compounds; nearly all actives have a fitted effect of over 45% in size
Method in brief: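 Here the cytotoxicity of library compounds is measured in SBE-bla HEK 293T cells treated for 5 hr, using CellTiter-Glo added to wells already read for the beta-lactamase reporter.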

[18] = qHTS assay to identify small molecule agonists of the TGF-beta/Smad signaling pathway (AID 1346859; active = well fitted activation curve with a large enough effect in the signal ratio in the repeat runs, not every such curve was filed as active; the % refers to the signal ratio; note: series mostly up to about 77 µM)
Method in brief: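 Stable Smad binding element-beta-lactamase HEK 293T cells; 5 hr compound exposure at 37 C under 5% CO2; 2 hr room-temperature substrate step; fluorescence excited at 405 nm, collected at 460 nm and 530 nm.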

[19] = biological target: Thyrotropin-releasing hormone receptor (Homo sapiens) (UniProt P34981); assay: qHTS assay to identify small molecule antagonists of the thyrotropin-releasing hormone receptor (TRHR) signaling pathway (AID 1346877; active = well fitted inhibition curve with a large enough effect in the repeat runs, not every such curve was filed as active; note: series mostly up to about 51 µM)
Method in brief: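 Cells (TRHR-HEK293) are plated and kept 18 h at 37 °C/5% CO2. A calcium-sensitive dye is added for 2 h, compound follows for 5 min at room temperature, and TRH is then given at 1 nM final.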

[20] = qHTS assay to identify small molecule antagonists of the sonic hedgehog signaling (Shh) pathway (AID 1259369; calls by dose curve; note: potency is the fitted concentration of half-maximal effect; nearly all actives have a fitted effect of over 45% in size)
Method in brief: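 Inhibition of Shh signalling is measured as reduced Gli1-response-element firefly luciferase output in an NIH/3T3-derived stable reporter clone stimulated with conditioned medium for 24hr.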

Chain of Thyrotropin-releasing hormone receptor (Homo sapiens) (P34981 whole entry, looked up): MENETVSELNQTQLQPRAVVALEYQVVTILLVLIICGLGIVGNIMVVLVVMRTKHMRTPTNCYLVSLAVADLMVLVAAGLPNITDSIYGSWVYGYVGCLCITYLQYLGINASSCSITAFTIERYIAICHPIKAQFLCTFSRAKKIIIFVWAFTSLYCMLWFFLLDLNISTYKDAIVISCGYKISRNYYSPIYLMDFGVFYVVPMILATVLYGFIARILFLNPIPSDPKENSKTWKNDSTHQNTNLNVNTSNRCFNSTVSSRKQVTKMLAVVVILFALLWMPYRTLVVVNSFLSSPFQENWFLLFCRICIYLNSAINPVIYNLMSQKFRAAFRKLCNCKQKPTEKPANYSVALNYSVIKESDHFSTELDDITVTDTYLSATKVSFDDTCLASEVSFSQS
Chain of Androgen receptor (Homo sapiens) (P10275 whole entry, looked up): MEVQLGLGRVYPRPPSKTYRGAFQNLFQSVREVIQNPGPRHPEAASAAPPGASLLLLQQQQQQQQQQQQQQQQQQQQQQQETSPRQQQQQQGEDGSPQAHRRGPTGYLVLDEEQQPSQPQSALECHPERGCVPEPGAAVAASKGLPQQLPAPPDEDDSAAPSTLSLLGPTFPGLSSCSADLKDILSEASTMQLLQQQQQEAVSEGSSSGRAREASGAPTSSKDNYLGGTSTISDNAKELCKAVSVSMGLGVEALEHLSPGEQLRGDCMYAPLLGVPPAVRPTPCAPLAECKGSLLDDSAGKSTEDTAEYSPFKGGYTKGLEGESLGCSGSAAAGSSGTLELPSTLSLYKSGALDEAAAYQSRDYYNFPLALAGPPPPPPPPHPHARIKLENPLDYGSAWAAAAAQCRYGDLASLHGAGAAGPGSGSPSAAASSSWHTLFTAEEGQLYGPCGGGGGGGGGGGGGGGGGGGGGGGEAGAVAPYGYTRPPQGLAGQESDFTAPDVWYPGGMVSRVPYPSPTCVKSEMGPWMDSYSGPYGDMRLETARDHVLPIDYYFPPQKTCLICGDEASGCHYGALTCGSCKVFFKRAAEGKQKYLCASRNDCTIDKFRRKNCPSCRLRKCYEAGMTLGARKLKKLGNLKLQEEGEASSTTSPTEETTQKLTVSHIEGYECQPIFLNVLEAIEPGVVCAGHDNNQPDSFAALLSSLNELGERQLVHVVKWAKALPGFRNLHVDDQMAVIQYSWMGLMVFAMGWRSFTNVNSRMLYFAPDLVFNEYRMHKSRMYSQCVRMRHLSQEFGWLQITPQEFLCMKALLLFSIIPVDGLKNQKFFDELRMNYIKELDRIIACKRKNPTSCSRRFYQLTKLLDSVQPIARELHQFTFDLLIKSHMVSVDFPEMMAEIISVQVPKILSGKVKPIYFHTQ
Chain of Progesterone receptor (Homo sapiens) (P06401 whole entry, looked up): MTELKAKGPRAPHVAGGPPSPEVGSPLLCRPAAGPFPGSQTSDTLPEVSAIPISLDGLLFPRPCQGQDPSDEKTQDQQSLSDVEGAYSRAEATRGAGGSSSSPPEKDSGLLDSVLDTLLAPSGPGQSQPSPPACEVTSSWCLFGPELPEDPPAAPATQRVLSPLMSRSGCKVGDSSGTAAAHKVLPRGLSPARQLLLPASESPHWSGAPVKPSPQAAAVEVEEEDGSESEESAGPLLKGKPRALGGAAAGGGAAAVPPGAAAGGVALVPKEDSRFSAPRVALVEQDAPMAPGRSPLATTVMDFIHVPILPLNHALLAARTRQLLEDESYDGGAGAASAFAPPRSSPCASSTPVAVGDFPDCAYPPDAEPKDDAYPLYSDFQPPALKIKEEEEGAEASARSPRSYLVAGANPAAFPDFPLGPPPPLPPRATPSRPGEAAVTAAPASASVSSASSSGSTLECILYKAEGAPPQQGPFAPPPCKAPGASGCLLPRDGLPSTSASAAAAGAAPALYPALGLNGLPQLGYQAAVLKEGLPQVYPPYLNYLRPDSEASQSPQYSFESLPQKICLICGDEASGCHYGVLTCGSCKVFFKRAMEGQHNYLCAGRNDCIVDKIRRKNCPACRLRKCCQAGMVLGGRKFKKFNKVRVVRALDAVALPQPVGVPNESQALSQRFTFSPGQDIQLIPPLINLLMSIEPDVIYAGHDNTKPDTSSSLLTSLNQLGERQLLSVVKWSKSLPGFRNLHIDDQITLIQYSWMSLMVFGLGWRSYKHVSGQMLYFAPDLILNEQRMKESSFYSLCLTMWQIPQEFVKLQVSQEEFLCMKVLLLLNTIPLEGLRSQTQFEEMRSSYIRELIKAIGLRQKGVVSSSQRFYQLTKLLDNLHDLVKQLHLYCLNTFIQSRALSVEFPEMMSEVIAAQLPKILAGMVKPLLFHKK
Chain of Estrogen receptor beta (Homo sapiens) (Q92731 whole entry, looked up): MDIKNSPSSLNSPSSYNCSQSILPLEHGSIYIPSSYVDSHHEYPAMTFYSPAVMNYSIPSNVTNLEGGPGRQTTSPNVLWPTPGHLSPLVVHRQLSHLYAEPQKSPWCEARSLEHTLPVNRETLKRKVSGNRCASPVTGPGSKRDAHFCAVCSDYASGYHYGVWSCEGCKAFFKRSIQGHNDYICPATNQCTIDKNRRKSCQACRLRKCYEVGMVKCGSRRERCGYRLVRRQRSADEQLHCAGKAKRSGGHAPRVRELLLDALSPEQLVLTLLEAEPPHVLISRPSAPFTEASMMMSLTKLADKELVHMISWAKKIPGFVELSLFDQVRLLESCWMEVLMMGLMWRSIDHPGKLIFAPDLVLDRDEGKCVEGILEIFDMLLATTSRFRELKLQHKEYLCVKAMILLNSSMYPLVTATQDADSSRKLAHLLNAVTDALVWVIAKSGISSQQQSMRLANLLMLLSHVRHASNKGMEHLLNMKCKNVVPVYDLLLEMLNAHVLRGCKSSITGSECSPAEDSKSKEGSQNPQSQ
Chain of Estrogen receptor (Homo sapiens) (P03372 whole entry, looked up): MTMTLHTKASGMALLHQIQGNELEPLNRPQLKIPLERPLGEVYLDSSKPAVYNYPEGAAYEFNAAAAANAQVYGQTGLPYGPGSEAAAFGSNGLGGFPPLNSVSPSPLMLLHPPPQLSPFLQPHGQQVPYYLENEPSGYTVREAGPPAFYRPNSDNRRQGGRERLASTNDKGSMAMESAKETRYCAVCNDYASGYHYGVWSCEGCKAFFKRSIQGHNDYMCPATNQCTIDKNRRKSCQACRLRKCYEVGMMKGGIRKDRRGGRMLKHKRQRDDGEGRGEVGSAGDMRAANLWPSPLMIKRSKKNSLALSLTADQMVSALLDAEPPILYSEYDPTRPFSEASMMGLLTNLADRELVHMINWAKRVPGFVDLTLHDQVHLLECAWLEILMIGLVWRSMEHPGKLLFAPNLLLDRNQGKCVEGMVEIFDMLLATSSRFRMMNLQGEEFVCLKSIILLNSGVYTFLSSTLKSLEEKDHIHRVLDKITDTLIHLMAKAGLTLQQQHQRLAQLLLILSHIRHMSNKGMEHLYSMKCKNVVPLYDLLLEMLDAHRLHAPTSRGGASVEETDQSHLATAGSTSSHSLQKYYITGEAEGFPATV
Chain of Thyrotropin receptor (Homo sapiens) (P16473 whole entry, looked up): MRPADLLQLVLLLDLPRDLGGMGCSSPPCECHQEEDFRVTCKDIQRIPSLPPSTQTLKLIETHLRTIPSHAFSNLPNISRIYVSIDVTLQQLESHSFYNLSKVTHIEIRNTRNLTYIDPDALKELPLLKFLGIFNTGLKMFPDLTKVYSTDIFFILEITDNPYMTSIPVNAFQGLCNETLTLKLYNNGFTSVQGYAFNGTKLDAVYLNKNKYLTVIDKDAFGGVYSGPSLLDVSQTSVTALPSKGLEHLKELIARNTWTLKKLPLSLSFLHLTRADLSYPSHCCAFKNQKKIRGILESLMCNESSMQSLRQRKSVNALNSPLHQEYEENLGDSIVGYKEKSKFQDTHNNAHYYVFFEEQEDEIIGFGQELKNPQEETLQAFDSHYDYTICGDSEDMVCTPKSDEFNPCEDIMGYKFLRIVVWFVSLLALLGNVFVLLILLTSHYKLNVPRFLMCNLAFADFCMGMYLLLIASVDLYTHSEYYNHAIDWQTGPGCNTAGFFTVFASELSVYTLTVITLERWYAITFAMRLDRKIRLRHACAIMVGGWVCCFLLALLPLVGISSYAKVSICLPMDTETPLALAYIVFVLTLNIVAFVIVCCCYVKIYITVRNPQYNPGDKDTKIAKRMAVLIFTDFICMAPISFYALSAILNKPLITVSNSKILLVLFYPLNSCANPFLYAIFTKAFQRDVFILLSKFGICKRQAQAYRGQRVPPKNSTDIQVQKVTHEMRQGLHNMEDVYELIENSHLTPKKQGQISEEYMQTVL

Compound	Potency [1]	Potency [2]	Potency [3]	Potency [4]	Potency [5]	Potency [6]	Potency [7]	Potency [8]	outcome [9]	Potency [10]	Potency [11]	Potency [12]	Potency [13]	Potency [14]	Potency [15]	Potency [16]	Potency [17]	Potency [18]	outcome [19]	Potency [20]
O=C1Cc2cc(Cl)ccc2N1	inactive	inactive	inactive	inactive	inactive	inactive	inactive	inactive	inactive	inactive	inactive	inactive	inactive	inactive	inactive	inactive	inactive	inactive	inactive	
CCCCCCCC/C=C\CCCCCCCCO	inactive	inactive	inactive	inactive	inactive		inactive		inactive	inactive	inactive	inactive		inactive	inactive	inactive	inactive	inactive	inactive	
CO[C@]1(NC(=O)CSC(F)F)C(=O)N2C(C(=O)O)=C(CSc3nnnn3CCO)CO[C@H]21	inactive	inactive	inactive	inactive	inactive			inactive	inactive	inactive	inactive	inactive		inactive		inactive	inactive	inactive	inactive	
CCOc1ccc(Cc2nccc3cc(OCC)c(OCC)cc23)cc1OCC	inactive	inactive		29.8 µM (active)	inactive	inactive	inactive	inactive	inactive	inactive		inactive	16.8 µM (active)	18.8 µM (active)		inactive	inactive	inactive		
C=CC(=O)[O-].C=CC(=O)[O-].[Zn+2]	inactive	inactive	inactive	inactive	inactive		inactive	inactive	inactive		inactive			67 µM (active)		inactive	inactive	inactive		
Cc1cc(C)c(N)cc1C	inactive	inactive	inactive	inactive	inactive		inactive	inactive	inactive	inactive	inactive	inactive	inactive	inactive	inactive	inactive	inactive	inactive		
O=C1c2ccccc2C(=O)N1CCc1noc(-c2ccc(CN3CCCCCC3)s2)n1	inactive				3.15 µM (active)							inactive		inactive	inactive	inactive	inactive		inactive	22.3 µM (active)
OC1(c2ccccc2)CCNCC1	inactive	inactive	inactive	inactive	inactive	inactive	inactive		inactive	inactive	inactive			inactive	inactive	inactive	inactive	inactive	inactive	
CCC=CC#N	29.7 µM (active)	inactive	inactive	inactive	inactive		inactive	inactive	inactive	inactive	inactive	inactive		inactive		inactive	inactive	inactive		
OCCOCC#CCOCCO	inactive	inactive	inactive	inactive	inactive		inactive	inactive	inactive	inactive	inactive	inactive	inactive	inactive	inactive	inactive	inactive	inactive	inactive	
O=C1NC(=O)c2cc([N+](=O)[O-])ccc21	inactive	inactive	inactive	inactive	inactive	inactive	inactive		inactive	inactive	inactive	inactive	inactive	inactive	inactive	inactive	inactive	inactive	inactive	
O=c1[nH]ncc2ccccc12	inactive	inactive	inactive	inactive	inactive		inactive	inactive	inactive	inactive	inactive	inactive		inactive		inactive	inactive	inactive	inactive	
CC1=C(Br)C(=O)C(Br)=C/C1=C(/c1ccccc1S(=O)(=O)O)c1cc(Br)c(O)c(Br)c1C	inactive	inactive	inactive	18.6 µM (active)	inactive						18.6 µM (active)	inactive	inactive	inactive	inactive	inactive	inactive	inactive	inactive	
C=C1c2cccc(O)c2C(O)=C2C(=O)[C@]3(O)C(O)=C(C(N)=O)C(=O)[C@@H](N(C)C)[C@@H]3[C@@H](O)[C@H]12	inactive	inactive	inactive	inactive	inactive		inactive	inactive			inactive	inactive	inactive	inactive	inactive	inactive	inactive	inactive	inactive	
COC(=O)C1=C(C)NC(C)=C(C(=O)O[C@@H]2CCCN(Cc3ccccc3)C2)[C@@H]1c1cccc([N+](=O)[O-])c1	inactive	inactive	26.6 µM (active)	inactive	inactive		inactive	inactive	inactive	inactive	inactive					inactive	inactive	inactive	inactive	
